# Laboratory results taken from PubChem BioAssay (NCATS).
# Results filed as inconclusive are left out. Where a call stands in place of a potency, no number is given. Activity calls are given as the source filed them. The call rests on the fitted dose curve; in most records, active means well fitted cell-killing curve with a large enough effect; inconclusive means small, poorly fitted or top-dose-only effect, or effect the other way; inactive means no such curve, though single readings can be large or run the other way.
# Assay: Viability qHTS for spleen associated tyrosine kinase inhibitor (SYKi) naive MV4-11 cells (AID 1963823); further: nearly all actives have a fitted effect of over 40% in size
# Conditions: MV4-11 AML viability, CellTiter-Glo luminescence, 72 h; series mostly up to 45 µM
# Outline: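 CellTiter-Glo luminescence, 10 min room-temperature incubation, gave viability. Cells: naive MV4-11 (500/well), treated 72 hr at 37 C, 5% CO2.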
# Potency means the concentration at half of the fitted maximal effect.
Structure (SMILES),Potency,viability (% of control)
C[C@@H]1O[C@@H](O[C@H]2[C@@H]3C=CO[C@@H](O[C@@H]4O[C@H](CO)[C@@H](O)[C@H](O)[C@H]4O)[C@@H]3[C@@]3(CO)O[C@@H]23)[C@H](OC(=O)/C=C/c2ccc(O)cc2)[C@H](O)[C@H]1O,inactive,
Cc1ccccc1NC(=O)Nc1ccc(CC(=O)N(C)[C@@H](CC(C)C)C(=O)NCC[C@H](NC(=O)[C@@H]2CCCN2S(=O)(=O)c2cc(Cl)cc(Cl)c2)C(=O)O)cc1,inactive,
C/C1=C\CC[C@]2(C)O[C@H]2C(=O)c2c(C)coc2C1,inactive,
COC1C(CO)OC(n2cnc3c(=O)[nH]cnc32)C1O (centres undefined),inactive,
C[C@@]1(F)[C@H](O)[C@@H](CO)O[C@H]1n1ccc(N)nc1=O,inactive,
C[C@@H]1O[C@@H](O[C@H]2[C@H](OC(=O)[C@]34CCC(C)(C)C[C@H]3C3=CCC5[C@@]6(C)CC[C@H](O[C@@H]7O[C@H](CO[C@@H]8OC[C@H](O)[C@H](O)[C@H]8O)[C@@H](O)[C@H](O)[C@H]7O)C(C)(C)C6CC[C@@]5(C)[C@]3(C)C[C@H]4O)OC[C@@H](O)[C@@H]2O)[C@H](O)[C@H](O[C@@H]2OC[C@](O)(CO)[C@H]2O)[C@H]1O[C@@H]1OC[C@H](O)[C@H](O[C@@H]2OC[C@@H](O)[C@H](O)[C@H]2O)[C@H]1O (some centres undefined),,88.4% [at 9.25 µM] (inactive)
Cc1c(C2=CCN(C(=O)N(C)C(C)C)CC2)nnn1-c1cccnc1F,inactive,
C=CC(C)(C)c1[nH]c2ccccc2c1C1=C(O)C(=O)C(c2c[nH]c3c(CC=C(C)C)cccc23)=C(O)C1=O,18.4 µM (active),
CCC(CC)C(=O)Nc1sc2c(c1C#N)CCC(C(C)(C)CC)C2 (centres undefined),2.06 µM (active),
CC1CCCC(O)CC(=O)c2c(O)cc(O)cc2CC(=O)O1 (centres undefined),3.21 µM (active),
C=C(C(=O)OC)C1C(O)CC2(C)C(O)CCC(=O)C2C1O (centres undefined),inactive,
CC1(C)C[C@H](O)C[C@@]2(C)OC(=O)C=C12,inactive,
N#Cc1cccc(-c2nc(-c3cccnc3)no2)c1,inactive,
CC1(C)CCCC2(C)C1C(OC(=O)/C=C/C=C/C=O)C=C1COC(=O)C12O (centres undefined),5.02 µM (active),
CCOc1ccc(C(Nc2ccccn2)c2ccc3ccc(C)nc3c2O)cc1C (centres undefined),23.1 µM (active),
CC(=O)N[C@@H](Cc1c[nH]c2ccccc12)C(=O)N[C@@H](CCC(=O)O)C(=O)N[C@@H](Cc1cnc[nH]1)C(=O)N[C@@H](CC(=O)O)C(=O)Nc1ccc2c(C(F)(F)F)cc(=O)oc2c1,inactive,
COC(=O)CCC(=O)OC[C@]1(C)CCC[C@@]2(C)C3CC[C@]4(C)C=CC3(CCC12)C4 (some centres undefined),inactive,
C=C1CCC2C(C)(C)CC(O)CC2(C)C1CCC(C)CC(=O)O (centres undefined),inactive,
C[C@@H]1O[C@@H](O[C@H]2[C@H](OC(=O)[C@]34CCC(C)(C)C[C@H]3C3=CCC5[C@@]6(C)CC[C@H](O[C@@H]7O[C@H](C(=O)O)[C@@H](O)[C@H](O)[C@H]7O[C@@H]7O[C@H](CO)[C@H](O)[C@H](O)[C@H]7O)[C@@](C)(C=O)C6CC[C@@]5(C)[C@]3(C)C[C@H]4O)O[C@H](C)[C@H](O[C@@H]3O[C@H](C)[C@H](O)[C@H](O)[C@H]3O)[C@@H]2O)[C@H](O)[C@H](O)[C@H]1O[C@@H]1OC[C@@H](O)[C@H](O[C@@H]2O[C@H](CO)[C@@H](O)[C@H](O)[C@H]2O)[C@H]1O (some centres undefined),,5.74% [at 4.97 µM] (inactive)
Cc1cc(Cl)ccc1COc1ccnn1-c1cc(C(=O)O)ccn1,inactive,

Structure (SMILES),Potency,viability (% of control)
COc1cc(C2Oc3c(OC)cc(CCCO)cc3C2CO)ccc1O (centres undefined),inactive,
C=Cc1cc(O)cc2nc(-c3ccc(O)c(F)c3)oc12,23.5 µM (active),
Cc1csc(N(C(=O)CSc2ccc(-c3ccccc3)nn2)C2CC2)n1,inactive,
O=C(N[C@H]1CCN(C(=O)c2cc(C(F)(F)F)cc(C(F)(F)F)c2)[C@H](Cc2ccc(Cl)cc2)C1)c1ccnc2ccccc12,8.93 µM (active),
C=C1C(=O)O[C@@H]2C[C@H](C)[C@@H]3CC(=O)[C@H](O)[C@@]3(C)C[C@H]12,9.2 µM (active),
C=C(C)C(=O)OC1CC(CO)CCC/C(CO)=C/C2OC(=O)C(=C)C21 (centres undefined),1.61 µM (active),
CC1(C)CC[C@]2(C(=O)O[C@@H]3O[C@H](CO)[C@@H](O)[C@H](O)[C@H]3O)CC[C@]3(C)C(=CCC4[C@@]5(C)C[C@@H](O)[C@H](O)C(C)(C)C5CC[C@]43C)C2[C@@H]1O (some centres undefined),inactive,
Nc1nc(OC(c2ccc(-c3cccc(F)c3)cc2)C(F)(F)F)cc(-c2ccc(C[C@H](N)C(=O)O)cc2)n1 (some centres undefined),18.6 µM (active),
CC/C=C/CC1=C(CCCCCCCC(=O)O)CCC1=O,inactive,
C=C1CC[C@@]2(OC1)O[C@H]1CC3C4CC=C5C[C@@H](O[C@@H]6O[C@@H](C)[C@H](O)[C@@H](O)[C@H]6O)C[C@@H](O[C@@H]6O[C@H](C)[C@H](O)[C@H](O)[C@H]6O[C@@H]6O[C@@H](C)[C@H](O)[C@@H](O)[C@H]6O)[C@]5(C)C4CC[C@]3(C)[C@H]1[C@@H]2C (some centres undefined),,70.4% [at 9.25 µM] (inactive)
C[C@H]1C(=O)N2c3ccccc3[C@@]3(O)C[C@@H]4C(=O)N[C@](C)(c5nc6ccccc6c(=O)n54)N1[C@@H]23,inactive,
O=C(O)c1cn(C2CC2)c2cc(N3C[C@@H]4C[C@H]3CN4)c(F)cc2c1=O,inactive,
Cc1cn2cc(CC(=O)N3CCC4(CC3)CN(Cc3ccc(-n5nccn5)cc3Cl)C4)nc2s1,16.4 µM (active),
Cc1cc(-c2nncc3c(C(C)(C)C)c(OCc4ncnn4C)nn23)no1,inactive,
CC1=CC(=O)C(C(C)C)=CC1=O,inactive,
C=C1CCC2C(C)(C(=O)O)CCCC2(C)C1CCC1=CCOC1=O (centres undefined),inactive,
CC(C)[C@@H]1C(=O)N(S(C)(=O)=O)[C@@H]2CCN(C(=O)/C=C/CN3CCCCC3)[C@H]21,inactive,
C=C1CC[C@@H]2[C@](C)(CO[C@@H]3O[C@H](CO)[C@@H](O)[C@H](O)[C@H]3O)[C@H](O)CC[C@@]2(C)[C@@H]1C/C=C1/C(=O)OC[C@H]1O,inactive,
CC/C(C)=C/C(=O)OC1C(OC2(C)CCC3C(C4C(C)CCC42)C3(C)C)OC(C)C(O)C1O (centres undefined),8.93 µM (active),
